The subject of test [1] is Schistosoma mansoni schistosomula (LE). As to the kind of experiment: XTT viability relative to DMSO control; higher = more viable (less active). Conditions: 72 h; 10 µM. The procedure:
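XTT/PMS was then added for a further 24 h (72 h total) and A450 was read. % viability = (sample - heat-killed control)/(DMSO control - heat-killed control) x 100, from duplicate wells in two independent experiments.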
(Tetrazolium assays rely on reduction of a dye to a coloured formazan, in cell work by metabolically active cells.)

For test [2], the system named is Schistosoma mansoni schistosomula (NMRI). In words: phenotypic severity score (0-4); higher = more antischistosomal effect, active = 2 or more. Conditions: 10 µM.
Test [3] has as its system Schistosoma mansoni schistosomula (Liberian). In words: drug effect (1 - score/DMSO control score) (fraction); higher = more antischistosomal effect, active = 0.5 or more; extreme values may be limits of the assay. Conditions: 10 µM. The gist of the method: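 Liberian-strain Schistosoma mansoni schistosomula, mechanically transformed from cercariae and pre-incubated at least 12 h, were exposed in duplicate (50 per well, flat-bottom 96-well plates) to 10 µM compound in Medium 199 with 5% FCS at 37 °C, 5% CO2, with 0.1% DMSO control wells. Wells were scored visually (10×) at 24, 48 and 72 h on a quarter-point scale from 3 (normal) to 0 (dead). Drug effect was derived from the mean test-well score relative to the mean DMSO-control score. Negative values were set to zero, and plates were valid only if control wells averaged at least 2.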

Where only a bound is given, the exact number is not on record here.
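Wherever phenotypic severity score (0-4) is given: visual microscopic scoring of shape, motility and density changes versus 0.5% DMSO solvent controls, one point per descriptor, degeneracy or death scored 4, mean of duplicate wells.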

Turning to `Cc1cc(C)nc(-n2nc(C)cc2Nc2ccccc2)n1`, the XTT viability in test [1] came out at 55.6%. Moreover, the phenotypic severity score in test [2] (24 h) is 2 (active); in test [2] (48 h) it was 1 (inactive); in test [2] (72 h) it was 4 (active). Further, the results for the drug effect in test [3] (24 h), in test [3] (48 h) and in test [3] (72 h) were 0.0526 (inactive), 0.278 (inactive) and 0.25 (inactive), respectively.

`CN1CCCC1CCO[C@](C)(c1ccccc1)c1ccc(Cl)cc1` (stereo partly drawn): the XTT viability in test [1] was determined as 46.6%. For the same compound, the phenotypic severity score in test [2] (24 h) is 2 (active); in test [2] (48 h) it was 4 (active); in test [2] (72 h), 4 (active). Moreover, the values for the drug effect in test [3] (24 h), in test [3] (48 h) and in test [3] (72 h) were 0.9 (active), 1 (active) and 1 (active), respectively.

Turning to `COc1ccc(CN2CCOc3ccc(C(C)(O)CN(C)C)cc3C2)cc1C` (stereo not drawn), the XTT viability in test [1] came to 120%. Moreover, the phenotypic severity score in test [2] (24 h) was 0 (inactive); in test [2] (48 h) it was 0 (inactive); in test [2] (72 h), 1 (inactive). Also, the drug effect in test [3] (24 h) is 0.1 (inactive); in test [3] (48 h), 0.0556 (inactive); in test [3] (72 h), < 0 (inactive).

For `CCCCOC(=O)Nc1cc2nc(C3CCCCC3)[nH]c2cc1N1CCCC1`, the XTT viability in test [1] is 132%. Further, the results for the phenotypic severity score in test [2] (24 h), in test [2] (48 h) and in test [2] (72 h) were 3 (active), 4 (active) and 4 (active), respectively. Also, the values for the drug effect in test [3] (24 h), in test [3] (48 h) and in test [3] (72 h) were 0.15 (inactive), 0.389 (inactive) and 0.562 (active), respectively.

As for `CC(C)c1ncc(-c2ccncc2)c([C@H]2CC[C@H](CNC(=O)c3cccnc3)CC2)n1`, in test [1], the XTT viability came to 94%. Moreover, the phenotypic severity score in test [2] (24 h), in test [2] (48 h) and in test [2] (72 h) was 0 (inactive) throughout. The values for the drug effect in test [3] (24 h), in test [3] (48 h) and in test [3] (72 h) were 0.05 (inactive), 0.0811 (inactive) and 0.111 (inactive), respectively.

As to `Cc1cc(NCC(C)C)c2n[nH]c(-c3ccccc3)c2n1`, the XTT viability in test [1] was 92.7%. In addition, the phenotypic severity score in test [2] (24 h), in test [2] (48 h) and in test [2] (72 h) was 0 (inactive) in each case. Also, the drug effect in test [3] (24 h) was 0.105 (inactive); in test [3] (48 h) it was 0.111 (inactive); in test [3] (72 h), 0.0625 (inactive).

Consider `Cc1nc(-c2ccccn2)nc(NCCc2ccc(S(C)(=O)=O)cc2)c1Cl`, for which the XTT viability in test [1] was determined as 66.9%. For the same compound, the figures for the phenotypic severity score in test [2] (24 h), in test [2] (48 h) and in test [2] (72 h) were 0 (inactive), 4 (active) and 4 (active), respectively. The drug effect is 0.135 (inactive) in test [3] (24 h), 0.167 (inactive) in test [3] (48 h) and 0.5 (active) in test [3] (72 h).

For the compound `CC(c1cc(Cl)cc(Cl)c1)N(C)c1ncc2c(N)nc(N)nc2n1` (stereo not drawn), in test [1], the XTT viability is 42.2%. For the same compound, the phenotypic severity score in test [2] (24 h), in test [2] (48 h) and in test [2] (72 h) was 0 (inactive) throughout. Besides, the drug effect was < 0 (inactive) in test [3] (24 h), < 0 (inactive) in test [3] (48 h) and 0.167 (inactive) in test [3] (72 h).

On to `O=C(Nc1ccc(N2CCNCC2)cc1)c1ccn2ncc(-c3cccc(Cl)c3)c2n1`, for which the XTT viability in test [1] was found to be 7.7%. Also, the phenotypic severity score in test [2] (24 h) was 2 (active); in test [2] (48 h) it was 4 (active); in test [2] (72 h), 4 (active). The figures for the drug effect in test [3] (24 h), in test [3] (48 h) and in test [3] (72 h) were 0.73 (active), 0.778 (active) and 0.938 (active), respectively.

Take `NS(=O)(=O)c1cncc(-c2ccc3nccc(-c4cn[nH]c4)c3n2)c1`: the XTT viability in test [1] is 98.4%. Also, the phenotypic severity score in test [2] (24 h), in test [2] (48 h) and in test [2] (72 h) was 0 (inactive) throughout. In addition, the drug effect in test [3] (24 h) is 0.135 (inactive); in test [3] (48 h) it was 0.111 (inactive); in test [3] (72 h), 0.312 (inactive).

Regarding `COc1ccc(-c2cnc3ccc(NCc4ccc(S(N)(=O)=O)cc4)nn23)cn1`, in test [1], the XTT viability was determined as 125%. In addition, the phenotypic severity score in test [2] (24 h), in test [2] (48 h) and in test [2] (72 h) was 0 (inactive) throughout. In addition, the values for the drug effect in test [3] (24 h), in test [3] (48 h) and in test [3] (72 h) were 0.15 (inactive), 0.222 (inactive) and 0.312 (inactive), respectively.

`CC1COC2(CCN(c3nc(=O)c4cc(C(F)(F)F)cc([N+](=O)[O-])c4s3)CC2)O1` (stereo not drawn): in test [1], the XTT viability stood at 80%. In addition, the phenotypic severity score in test [2] (24 h) was 1 (inactive); in test [2] (48 h) it was 0 (inactive); in test [2] (72 h), 0 (inactive). For the same compound, the drug effect in test [3] (24 h) is 0.136 (inactive); in test [3] (48 h), 0.25 (inactive); in test [3] (72 h) it was 0.291 (inactive).

As for `CN(C)c1cc(NC(=O)Nc2ccccc2)c2ccccc2n1`, the XTT viability in test [1] was -13.7%. Moreover, the phenotypic severity score is 1 (inactive) in test [2] (24 h), 0 (inactive) in test [2] (48 h) and 0 (inactive) in test [2] (72 h). For the same compound, the figures for the drug effect in test [3] (24 h), in test [3] (48 h) and in test [3] (72 h) were 0.182 (inactive), 0.35 (inactive) and 0.455 (inactive), respectively.

Turning to `COc1ccc(C2=NN(C3CCCCCC3)C(=O)[C@@H]3CC=CC[C@H]23)cc1OCCCCOc1ccc(-c2nn[nH]n2)cc1`, the XTT viability in test [1] is 31%. Moreover, the phenotypic severity score in test [2] (24 h) was 2 (active); in test [2] (48 h) it was 0 (inactive); in test [2] (72 h), 0 (inactive). Also, the drug effect was 0.35 (inactive) in test [3] (24 h), 0.568 (active) in test [3] (48 h) and 0.667 (active) in test [3] (72 h).

Regarding `O=C(NC1CC1)c1ccc(CSCc2ccccc2Cl)o1`, the XTT viability in test [1] worked out at 114%. In addition, the phenotypic severity score in test [2] (24 h) was 1 (inactive); in test [2] (48 h), 0 (inactive); in test [2] (72 h), 1 (inactive). For the same compound, the drug effect was 0.405 (inactive) in test [3] (24 h), 0.444 (inactive) in test [3] (48 h) and 0.562 (active) in test [3] (72 h).

For `O=C(NCCc1ccn(-c2ccccc2)n1)C1CCCCC1`, in test [1], the XTT viability came to 74.1%. In addition, the phenotypic severity score in test [2] (24 h), in test [2] (48 h) and in test [2] (72 h) was 0 (inactive) throughout. For the same compound, the drug effect in test [3] (24 h) is 0.136 (inactive); in test [3] (48 h), < 0 (inactive); in test [3] (72 h) it was 0.0526 (inactive).

Turning to `CCN(CC)CCCCCCNc1cc(OC)cc2c(C)ccnc12`, in test [1], the XTT viability came out at 59.3%. The phenotypic severity score in test [2] (24 h), in test [2] (48 h) and in test [2] (72 h) was 0 (inactive) throughout. Besides, the drug effect in test [3] (24 h) is 0.1 (inactive); in test [3] (48 h), 0.135 (inactive); in test [3] (72 h), 0.167 (inactive).

As for `NCC(=O)N1CCn2c(nc(-c3ccccc3)c2Nc2ccc3c(c2)OCO3)C1`, the XTT viability in test [1] came out at 129%. The phenotypic severity score in test [2] (24 h) was 0 (inactive); in test [2] (48 h), 0 (inactive); in test [2] (72 h), 2 (active). Moreover, the drug effect is 0.297 (inactive) in test [3] (24 h), 0.444 (inactive) in test [3] (48 h) and 0.688 (active) in test [3] (72 h).

For `CC(C)N=c1cc2n(-c3ccc(Cl)cc3)c3ccccc3nc-2cc1Nc1ccc(Cl)cc1`, in test [1], the XTT viability was 16.6%. The phenotypic severity score in test [2] (24 h), in test [2] (48 h) and in test [2] (72 h) was 4 (active) in each case. Besides, the drug effect in test [3] (24 h), in test [3] (48 h) and in test [3] (72 h) was 1 (active) in each case.

Values taken from the supplement of paper PMC6805474.
